Measurements as given in PubChem BioAssay AID1159580 (chemical genetic matrix, 2015).
The whole screen tested about 5,500 compounds, of which about 2,000 (36%) were called active. Not shown: some 18% with an inconclusive outcome. Cut-off read from the data, not from the text of the source: active = normalized growth mostly below about 0.91 (no sharp cut-off); inconclusive = no clear call, values can overlap the other calls; inactive = mostly above about 0.92. The list shows a part of the results.

Test: chemical genetic growth profiling, strain panel (AID 1159580);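 note: tested at 20 µM; growth read once vehicle control cultures reached saturation at 30 °C; 1 = growth at the plate median or of vehicle wells; lower values mean less growth of the strain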
Settings: S. cerevisiae deletion strains, growth OD
[1] = locus YHR030C, strain SLT2, stronger effect = lower value
[2] = locus YHR079C, strain IRE1, stronger effect = lower value
[3] = locus YJL095W, strain BCK1, stronger effect = lower value
[4] = locus YJR066W, strain TOR1, stronger effect = lower value
[5] = locus YLR113W, strain HOG1, stronger effect = lower value
[6] = locus YNL183C, strain NPR1, stronger effect = lower value
[7] = locus YOR231W, strain MKK1, stronger effect = lower value
[8] = locus YPL256C, strain CLN2, stronger effect = lower value

Measured: normalized growth

Cc1ccc(C(O)(c2ccccc2)c2ccccc2)c2ccccc12
inactive: locus YAR019C, strain CDC15, stronger effect = lower value 0.992 | locus YBL105C, strain PKC1, stronger effect = lower value 0.985 | locus YBR135W, strain CKS1, stronger effect = lower value 0.98 | locus YBR136W, strain MEC1, stronger effect = lower value 0.983 | locus YBR160W, strain CDC28, stronger effect = lower value 0.985 | locus YDL017W, strain CDC7, stronger effect = lower value 0.992 | locus YDL028C, strain MPS1, stronger effect = lower value 0.985 | locus YDL101C, strain DUN1, stronger effect = lower value 0.97 | locus YDL108W, strain KIN28, stronger effect = lower value 0.981 | locus YDL132W, strain cdc53, stronger effect = lower value 0.976 | locus YDL214C, strain PRR2, stronger effect = lower value 0.963 | locus YDR052C, strain DBF4, stronger effect = lower value 0.992 | locus YDR054C, strain cdc34, stronger effect = lower value 0.988 | locus YDR226W, strain ADK1, stronger effect = lower value 0.983 | locus YDR477W, strain SNF1, stronger effect = lower value 0.975 | locus YER123W, strain YCK3, stronger effect = lower value 1 | locus YER133W, strain GLC7, stronger effect = lower value 0.998 | locus YFL009W, strain cdc4, stronger effect = lower value 0.982 | locus YFL029C, strain CAK1, stronger effect = lower value 0.993 | locus YFR003C, strain YPI1, stronger effect = lower value 0.988 | locus YFR019W, strain FAB1, stronger effect = lower value 0.952 | locus YFR028C, strain CDC14, stronger effect = lower value 0.979 | locus YGR040W, strain KSS1, stronger effect = lower value 0.947 | locus YGR052W, strain FMP48, stronger effect = lower value 0.982 | locus YGR092W, strain DBF2, stronger effect = lower value 0.907 | [1] 1.02 | [2] 0.996 | locus YHR082C, strain KSP1, stronger effect = lower value 1 | locus YHR205W, strain SCH9, stronger effect = lower value 0.858 | locus YIL147C, strain SLN1, stronger effect = lower value 0.993 | [3] 0.904 | locus YJL128C, strain PBS2, stronger effect = lower value 0.926 | locus YJL157C, strain FAR1, stronger effect = lower value 0.997 | locus YJR016C, strain ILV3, stronger effect = lower value 0.995 | locus YJR066W, strain TOR1 (second series), stronger effect = lower value 0.963 | [4] 1.01 | locus YKL048C, strain ELM1, stronger effect = lower value 0.965 | locus YKL067W, strain YNK1, stronger effect = lower value 0.975 | locus YKL101W, strain HSL1, stronger effect = lower value 0.953 | locus YKL193C, strain SDS22, stronger effect = lower value 0.989 | locus YKL203C, strain TOR2, stronger effect = lower value 1.01 | [5] 0.936 | locus YLR133W, strain CKI1, stronger effect = lower value 0.949 | locus YLR403W, strain SFP1, stronger effect = lower value 0.916 | locus YML070W, strain DAK1, stronger effect = lower value 0.959 | locus YMR001C, strain CDC5, stronger effect = lower value 0.988 | locus YMR205C, strain PFK2 (second series), stronger effect = lower value 0.976 | locus YMR277W, strain FCP1, stronger effect = lower value 0.991 | locus YNL006W, strain LST8, stronger effect = lower value 0.984 | locus YNL020C, strain ARK1, stronger effect = lower value 0.955 | locus YNL161W, strain CBK1, stronger effect = lower value 0.98 | [6] 0.987 | locus YNL207W, strain RIO2, stronger effect = lower value 0.991 | locus YNL222W, strain SSU72, stronger effect = lower value 0.983 | locus YNL307C, strain MCK1 (second series), stronger effect = lower value 0.904 | locus YOL078W, strain AVO1, stronger effect = lower value 0.979 | locus YOL136C, strain PFK27, stronger effect = lower value 0.929 | locus YOR061W, strain CKA2, stronger effect = lower value 0.979 | locus YOR119C, strain RIO1, stronger effect = lower value 1.05 | [7] 0.966 | locus YOR329C, strain SCD5, stronger effect = lower value 0.992 | locus YPL031C, strain PHO85, stronger effect = lower value 0.983 | locus YPL153C, strain RAD53, stronger effect = lower value 1 | locus YPL204W, strain HRR25, stronger effect = lower value 0.956 | locus YPL209C, strain IPL1, stronger effect = lower value 0.983 | [8] 1.04 | locus YPR025C, strain CCL1, stronger effect = lower value 0.99 | locus YPR106W, strain ISR1, stronger effect = lower value 0.97 | locus YPR111W, strain DBF20, stronger effect = lower value 0.953 | strain NNK1, stronger effect = lower value 0.976 | strain TSCII, stronger effect = lower value 0.982

CCCCCCCCCCCCCCCCCCCCCCO
inactive: [1] 1.08 | [2] 0.973 | [3] 0.989 | [4] 0.967 | [5] 0.965 | [6] 0.916 | [7] 0.99 | [8] 0.99
